Assay results from PubChem BioAssay (Tox21).
Records with an inconclusive call do not appear. A number with no mark means an inactive call. Calls come from the whole dose curve.

Assay: p53 small molecule agonists, cell-based qHTS assay with rat liver microsomes (AID 1963578)
Conditions: HCT-116 p53RE-bla, beta-lactamase ratio, 16 h; series mostly up to 66 µM; activation: at the top concentration
Source text: U.S. Tox21 Program National Center for Advancing Translational Sciences [NCATS] Division of Preclinical Innovation [DPI] U.S. Environmental Protection Agency [EPA] National Institutes of Environmental Health Sciences [NIEHS] National Toxicology Program [NTP] U.S. Food and Drug Administration [FDA] Tox21 Assay Overview: p53, a tumor suppressor protein, is activated following cellular insult, including DNA damage and other cellular stresses. The activation of p53 regulates cell fate by inducing DNA repair, cell cycle arrest, apoptosis, or cellular senescence. The activation of p53, therefore, is a good indicator of DNA damage and other cellular stresses. […] The activation of the reporter gene under culture conditions can be detected by fluorescence intensity. This cell line was used to screen the Tox21 10K compound library in the condition of presence of rat liver microsomes and to identify agonists that activate the p53 signaling pathway after in vitro metabolic activation (Ooka et al., Archive of Toxicology 96:1975-1987, 2022).
Tox21 Assay Protocol Summary: The p53RE-bla cells were dispensed at 4,000cells/3ul/well in 1536-well black-clear bottom plates. After the assay plates were incubated at 37 C, 5% CO2 incubator for 5 hours, 23 nL of compounds dissolved in DMSO, positive controls or DMSO only was transferred to the assay plate. Following compound addition, 3 uL of rat liver microsomes (Molecular Toxicology, Boone, NC) at final concentration of 0.5 mg/mL and 1uL of Beta-Nicotinamide adenine dinucleotide 2-phosphate (NADPH) at final concentration of 0.5 mg/mL were transferred to the assay plate. The plates were incubated at 37 C for 16 hours. 1 uL of LiveBLAzer detection mixture was added to each well and the plates were incubated at room temperature in the dark for 2 h.
% is set by controls: 0 for no effect and ±100 for the full control effect.

SMILES | activation
O=C(O)CCCc1c[nH]c2ccccc12 | -2.86%
CCN(CC)CCc1nc(-c2ccccc2)no1 | 0.0881% [at 30.3 µM]
CCCCCCCCCCCCSC | 0.333%
CCCCN1CCCC1C(=O)Nc1c(C)cc(C)cc1C (stereo not given) | -0.9% [at 30.3 µM]
CCCCCCCCCOC(=O)c1ccc(O)cc1 | -6.37%
CCCCCCCCCCCC[N+](C)(C)CC(=O)[O-] | -0.589%
Nc1ccccc1O | -4.19%
CC(C)=CCC/C(C)=C/CC/C(C)=C/CCC(=O)OC/C=C(\C)CCC=C(C)C | -1.58% [at 30.3 µM]
O=C1c2ccccc2C(=O)N1CCl | -1.87%
CCn1nc(Cc2ccccc2)cc1C1CCN(C[C@H]2C[C@H](N(C)[C@@H](C(=O)O)C(C)C)C[C@@H]2c2cccc(F)c2)CC1 | -0.354%
C[C@@H]1CC[C@@]2(OC1)O[C@H]1C[C@H]3[C@@H]4CC[C@H]5C[C@@H](O)CC[C@]5(C)[C@H]4CC(=O)[C@]3(C)[C@H]1[C@@H]2C | 0.138% [at 5.99 µM]
OCC(CO)(CO)COCC(CO)(CO)CO | -0.22%
CC(C)(C)c1cc(CCC(=O)NN)cc(C(C)(C)C)c1O | 3.61%
CCCCCC(=O)OCC | -2.78%
COc1ccccc1OC(=O)Oc1ccccc1OC | 0.569% [at 30.3 µM]
CC(C)Cn1cnc2c(N)nc3ccccc3c21 | -0.62% [at 13.6 µM]
Oc1cc(O)c(Cl)cc1Cl | 0.646%
O=C(O)c1ccccc1NCCc1ccccc1 | 1.12% [at 30.3 µM]
CC1(C)S[C@@H]2[C@H](NC(=O)C(c3ccccc3)S(=O)(=O)O)C(=O)N2[C@H]1C(=O)O (stereo not given in full) | -4.06% [at 30.3 µM]
C[C@H]1O[C@H](O[C@H]2[C@H](O)[C@@H](O)[C@@H](O[C@H]3[C@H](O)[C@@H](O)[C@H](O)O[C@@H]3CO)O[C@@H]2CO)[C@H](O)[C@@H](O)[C@@H]1N[C@H]1C=C(CO)[C@@H](O)[C@H](O)[C@H]1O | 0.148% [at 30.3 µM]

SMILES | activation
Cc1nnc(C(=O)NC(C)(C)c2nc(C(=O)NCc3ccc(F)cc3)c(O)c(=O)n2C)o1 | 1.2% [at 30.3 µM]
COC(=O)CC#N | -1.08%
CC(C)=CC(=O)C=C(C)C | -1.48%
COc1cc2nc(N3CCN(C(=O)c4ccco4)CC3)nc(N)c2cc1OC | 0.86% [at 13.6 µM]
CC(=O)Nc1cc(S(=O)(=O)O)cc2cc(S(=O)(=O)O)c(N=Nc3ccccc3)c(O)c12 | 4.42%
O=C(OCC1(COC(=O)c2cccnc2)CCCC(COC(=O)c2cccnc2)(COC(=O)c2cccnc2)C1O)c1cccnc1 | -0.0176% [at 30.3 µM]
COc1cc(S(=O)(=O)O)c(C)cc1N=Nc1c(O)ccc2cc(S(=O)(=O)O)ccc12 | -0.801%
N[C@H](C(=O)O)[C@@H](O)c1ccc(O)c(O)c1 | -2.09% [at 30.3 µM]
Cc1ccsc1/C=C/C1=NCCCN1C | -2.31% [at 30.3 µM]
N#Cc1ccc(C(=O)O)cc1 | -0.0799%
Cc1cc2c(s1)Nc1ccccc1N=C2N1CCN(C)CC1 | 3.64% [at 30.3 µM]
Clc1cccnc1 | -0.532%
CCc1nccnc1C | -0.442%
N[C@@H](COP(=O)(O)O)C(=O)O | -0.0703% [at 13.6 µM]
CN(C)Cc1ccccc1 | -2.18%
Cc1nc2n(c(=O)c1CCN1CCC(c3noc4cc(F)ccc34)CC1)CCCC2 | -0.605% [at 30.3 µM]
O=C(NCCc1c[nH]c2ccccc12)c1cccnc1 | 0.425% [at 30.3 µM]
CCCCCCCCCCCC | 0.741%
Cc1cc(NC(=O)C2=C(O)c3ccccc3S(=O)(=O)N2C)no1 | -1.49% [at 30.3 µM]
CC(C)(c1cc(Br)c(OCCO)c(Br)c1)c1cc(Br)c(OCCO)c(Br)c1 | -1.52%
